From ChEMBL document CHEMBL4513149, “CO-ADD screening of MMV (CH) - MMV compounds” (2021)
Results with a measured potency or affinity are listed apart.

Legend:
Staphylococcus aureus = conditions: Concentration 20 uM; ASSAY_TEST Inhibition of Bacterial Growth; detection method Absorption (OD600); MEDIA CAMHB; plate type 384well; NBS; CORNING #3640; time 18 hr
Escherichia coli = conditions: Concentration 20 uM; ASSAY_TEST Inhibition of Bacterial Growth; detection method Absorption (OD600); MEDIA CAMHB; plate type 384well; NBS; CORNING #3640; time 18 hr

CCCCS(=O)(=O)Nc1ccc2cnn(C)c2c1
Inhibition (Staphylococcus aureus): 17.72% | Inhibition (Escherichia coli): 10.93%

Cc1ccc2oc(-c3cc(NC(=O)Cc4ccccc4)ccc3Cl)nc2c1
Inhibition (Staphylococcus aureus): 2.8% | Inhibition (Escherichia coli): 6.02%

CCCCc1ccc(C(=O)Nc2nccc3ccccc23)nc1
Inhibition (Staphylococcus aureus): 5.7% | Inhibition (Escherichia coli): -0.87%

O=C(NC1CC1)c1ccc(N2CCOc3ccc(Cl)cc32)s1
Inhibition (Staphylococcus aureus): 18.01% | Inhibition (Escherichia coli): 8.85%

CCN(CC)CCCCCCNc1cc(OC)cc2c(C)ccnc12.Cc1ccc(S(=O)(=O)O)cc1
Inhibition (Staphylococcus aureus): 18.42% | Inhibition (Escherichia coli): 7.48%

CNC(=O)c1cc(S(=O)(=O)N2CCN(c3ccccn3)CC2)cs1
Inhibition (Staphylococcus aureus): 7.99% | Inhibition (Escherichia coli): -1.66%

CC(C)(C)OC(=O)N1CCN(c2cc(-c3ccc(Oc4ccccc4)cc3)n[nH]2)CC1
Inhibition (Staphylococcus aureus): 17.78% | Inhibition (Escherichia coli): 7.28%

CC(Oc1ccccc1)C(=O)Nc1nc(-c2ccccn2)cs1 (stereo unspecified)
Inhibition (Staphylococcus aureus): 40.18% | Inhibition (Escherichia coli): -10.82%

Cc1nnc(NC(=O)c2cn(-c3ccccc3)nc2-c2ccccc2C)o1
Inhibition (Staphylococcus aureus): 8.57% | Inhibition (Escherichia coli): 8.61%

COc1ccc(C2=NN(C3CCCCCC3)C(=O)[C@@H]3CC=CC[C@H]23)cc1OCCCCOc1ccc(-c2nnn[nH]2)cc1
Inhibition (Staphylococcus aureus): 53.58% | Inhibition (Escherichia coli): 1.88%

CC1CC1C(=O)NC1CCN(CC2(c3ccccc3)CCCCC2)CC1 (stereo unspecified)
Inhibition (Staphylococcus aureus): 14.54% | Inhibition (Escherichia coli): 6.55%

Cc1cc2ccccc2n1CC(=O)N1CC(C(=O)N2CCCCC2)Oc2ccccc21 (stereo unspecified)
Inhibition (Staphylococcus aureus): 16.51% | Inhibition (Escherichia coli): 10.52%

CN1CCCN(C(c2ccccc2)c2ccc(Cl)cc2)CC1 (stereo unspecified) [HOMOCHLORCYCLIZINE]
Inhibition (Staphylococcus aureus): 14.31% | Inhibition (Escherichia coli): 4.77%
